Test results as given in publication PMC5540273 (PLoS ONE, 2017).

Columns and labels:
DRAK2 = system: T1, DRAK2
T1 construct: gene STK17B

DRAK1 = system: T2, DRAK1
T2 construct: gene STK17A
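Also: kd values determined as follow-up on hits from a single-replicate KINOMEscan panel screen.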

SMILES | Kd (DRAK2) [nM] | Kd (DRAK1) [nM]
CSc1ccc(-c2cc3ncnc(SCC(=O)O)c3s2)cc1 | 3.8 | –
O=C(O)COc1ncnc2cc(-c3ccc4[nH]ncc4c3)sc12 | 30 | 250
